ChEMBL document CHEMBL1961873, “Compounds: GSK PKIS; Assays: Nanosyn kinase panel” (2012)

What was measured:
[1] = target: T1, Serine/threonine-protein kinase TBK1 (Homo sapiens) (UniProt Q9UHD2); details: at 1 µM;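 further: values are mean inhibition of TBK1, screened as part of the GSK published kinase inhibitor set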
T1 sequence (whole entry): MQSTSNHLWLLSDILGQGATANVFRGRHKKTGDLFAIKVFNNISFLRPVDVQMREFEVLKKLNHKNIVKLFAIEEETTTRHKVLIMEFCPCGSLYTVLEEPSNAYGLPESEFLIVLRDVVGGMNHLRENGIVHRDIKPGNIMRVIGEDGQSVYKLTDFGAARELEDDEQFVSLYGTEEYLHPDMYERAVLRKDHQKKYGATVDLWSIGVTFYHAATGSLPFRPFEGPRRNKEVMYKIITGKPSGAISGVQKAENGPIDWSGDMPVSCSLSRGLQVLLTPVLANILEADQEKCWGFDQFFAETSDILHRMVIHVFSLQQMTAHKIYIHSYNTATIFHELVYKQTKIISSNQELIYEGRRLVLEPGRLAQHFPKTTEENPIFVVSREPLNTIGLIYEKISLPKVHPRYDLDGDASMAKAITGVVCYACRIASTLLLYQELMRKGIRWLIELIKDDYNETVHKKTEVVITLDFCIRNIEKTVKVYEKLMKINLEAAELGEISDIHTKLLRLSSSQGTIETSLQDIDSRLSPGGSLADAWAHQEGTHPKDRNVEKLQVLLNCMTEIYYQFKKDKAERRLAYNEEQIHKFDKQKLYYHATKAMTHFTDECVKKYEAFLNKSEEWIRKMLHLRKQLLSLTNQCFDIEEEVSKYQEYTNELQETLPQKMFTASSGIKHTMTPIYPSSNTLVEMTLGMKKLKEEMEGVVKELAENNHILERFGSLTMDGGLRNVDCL

[2] = target: T2, Testis-specific serine/threonine-protein kinase 1 (Homo sapiens) (UniProt Q9BXA7); details: at 0.1 µM
T2 sequence (whole entry): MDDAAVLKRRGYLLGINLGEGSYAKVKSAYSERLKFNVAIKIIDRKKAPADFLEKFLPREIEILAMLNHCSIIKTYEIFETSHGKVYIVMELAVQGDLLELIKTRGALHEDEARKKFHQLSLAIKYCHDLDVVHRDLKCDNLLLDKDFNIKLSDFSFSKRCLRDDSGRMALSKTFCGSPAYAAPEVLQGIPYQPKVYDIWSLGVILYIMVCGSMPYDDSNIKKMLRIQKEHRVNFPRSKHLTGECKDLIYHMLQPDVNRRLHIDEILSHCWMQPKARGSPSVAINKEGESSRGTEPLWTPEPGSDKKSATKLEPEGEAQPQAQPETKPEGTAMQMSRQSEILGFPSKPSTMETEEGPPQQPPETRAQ

[3] = target: T2, Testis-specific serine/threonine-protein kinase 1 (Homo sapiens); details: at 1 µM
[4] = target: T3, Testis-specific serine/threonine-protein kinase 2 (Homo sapiens) (UniProt Q96PF2); details: at 0.1 µM
T3 sequence (whole entry): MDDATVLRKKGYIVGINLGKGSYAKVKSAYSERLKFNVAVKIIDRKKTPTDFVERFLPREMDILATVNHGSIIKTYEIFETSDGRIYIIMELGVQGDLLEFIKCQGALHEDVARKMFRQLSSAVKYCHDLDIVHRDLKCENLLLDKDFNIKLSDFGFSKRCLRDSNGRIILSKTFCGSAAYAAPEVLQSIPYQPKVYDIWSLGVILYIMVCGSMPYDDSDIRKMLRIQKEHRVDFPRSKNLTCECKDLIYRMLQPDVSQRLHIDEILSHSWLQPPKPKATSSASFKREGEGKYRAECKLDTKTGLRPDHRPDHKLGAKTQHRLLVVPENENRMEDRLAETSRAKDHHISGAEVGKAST

[5] = target: T3, Testis-specific serine/threonine-protein kinase 2 (Homo sapiens); details: at 1 µM
[6] = target: Casein kinase I isoform alpha (Homo sapiens) (UniProt P48729); details: at 0.1 µM
Casein kinase I isoform alpha (Homo sapiens), sequence (P48729 2-337 limits assumed): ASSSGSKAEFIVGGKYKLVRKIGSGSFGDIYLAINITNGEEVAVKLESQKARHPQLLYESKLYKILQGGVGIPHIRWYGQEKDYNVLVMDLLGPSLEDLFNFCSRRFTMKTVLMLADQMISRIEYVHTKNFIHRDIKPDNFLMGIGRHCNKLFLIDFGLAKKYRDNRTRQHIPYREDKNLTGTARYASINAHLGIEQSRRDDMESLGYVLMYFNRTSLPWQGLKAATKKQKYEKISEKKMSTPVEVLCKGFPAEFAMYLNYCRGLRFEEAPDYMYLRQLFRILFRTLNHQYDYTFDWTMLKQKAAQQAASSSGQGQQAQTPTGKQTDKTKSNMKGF

[7] = target: Casein kinase I isoform alpha (Homo sapiens) (UniProt P48729); details: at 1 µM
[8] = target: Casein kinase I isoform gamma-1 (Homo sapiens) (UniProt Q9HCP0); details: at 0.1 µM
Casein kinase I isoform gamma-1 (Homo sapiens), sequence (Q9HCP0 whole entry, looked up, canonical isoform): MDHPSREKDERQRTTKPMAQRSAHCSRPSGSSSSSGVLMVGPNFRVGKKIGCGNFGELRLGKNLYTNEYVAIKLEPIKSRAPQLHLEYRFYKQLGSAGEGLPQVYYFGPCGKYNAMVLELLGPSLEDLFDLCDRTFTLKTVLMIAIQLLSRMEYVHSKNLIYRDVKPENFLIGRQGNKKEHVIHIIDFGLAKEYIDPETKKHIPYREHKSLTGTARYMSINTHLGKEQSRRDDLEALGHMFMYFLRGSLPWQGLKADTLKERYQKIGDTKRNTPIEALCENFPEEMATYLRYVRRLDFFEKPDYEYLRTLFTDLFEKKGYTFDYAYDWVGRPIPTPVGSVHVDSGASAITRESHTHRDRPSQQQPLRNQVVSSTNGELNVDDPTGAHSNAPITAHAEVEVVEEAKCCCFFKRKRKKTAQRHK

[9] = target: Casein kinase I isoform gamma-1 (Homo sapiens) (UniProt Q9HCP0); details: at 1 µM
[10] = target: Casein kinase I isoform gamma-2 (Homo sapiens) (UniProt P78368); details: at 0.1 µM
Casein kinase I isoform gamma-2 (Homo sapiens), sequence (P78368 whole entry, looked up, canonical isoform): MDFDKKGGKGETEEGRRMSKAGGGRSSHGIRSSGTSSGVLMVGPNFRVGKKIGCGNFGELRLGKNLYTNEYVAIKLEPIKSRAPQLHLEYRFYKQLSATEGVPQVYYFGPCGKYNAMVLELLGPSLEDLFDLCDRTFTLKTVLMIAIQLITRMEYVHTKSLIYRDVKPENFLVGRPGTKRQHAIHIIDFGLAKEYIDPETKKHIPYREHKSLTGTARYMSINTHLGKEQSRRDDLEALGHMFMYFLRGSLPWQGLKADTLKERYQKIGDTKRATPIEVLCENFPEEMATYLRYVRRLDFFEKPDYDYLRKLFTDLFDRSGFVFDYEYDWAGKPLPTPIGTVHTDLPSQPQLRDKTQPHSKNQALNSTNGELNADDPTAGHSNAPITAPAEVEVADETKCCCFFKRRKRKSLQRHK

[11] = target: Casein kinase I isoform gamma-2 (Homo sapiens) (UniProt P78368); details: at 1 µM
[12] = target: Casein kinase I isoform gamma-3 (Homo sapiens) (UniProt Q9Y6M4); details: at 0.1 µM
Casein kinase I isoform gamma-3 (Homo sapiens), sequence (Q9Y6M4 whole entry, looked up, canonical isoform): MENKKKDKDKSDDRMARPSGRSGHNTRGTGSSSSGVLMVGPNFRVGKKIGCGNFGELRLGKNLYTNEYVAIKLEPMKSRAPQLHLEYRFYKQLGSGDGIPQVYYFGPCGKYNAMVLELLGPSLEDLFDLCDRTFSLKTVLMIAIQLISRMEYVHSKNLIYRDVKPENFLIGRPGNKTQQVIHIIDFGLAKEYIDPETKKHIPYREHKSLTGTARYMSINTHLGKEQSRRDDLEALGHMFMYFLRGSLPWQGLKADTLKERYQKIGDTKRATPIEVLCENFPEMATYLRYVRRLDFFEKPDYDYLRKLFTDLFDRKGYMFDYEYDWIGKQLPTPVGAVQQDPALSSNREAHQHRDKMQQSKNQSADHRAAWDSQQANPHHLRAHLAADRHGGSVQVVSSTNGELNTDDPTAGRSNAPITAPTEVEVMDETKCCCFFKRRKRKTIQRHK

[13] = target: Casein kinase I isoform gamma-3 (Homo sapiens) (UniProt Q9Y6M4); details: at 1 µM
[14] = target: Cyclin-dependent kinase 1 (Homo sapiens) (UniProt P06493); details: at 0.1 µM
Cyclin-dependent kinase 1 (Homo sapiens), sequence (P06493 whole entry, looked up): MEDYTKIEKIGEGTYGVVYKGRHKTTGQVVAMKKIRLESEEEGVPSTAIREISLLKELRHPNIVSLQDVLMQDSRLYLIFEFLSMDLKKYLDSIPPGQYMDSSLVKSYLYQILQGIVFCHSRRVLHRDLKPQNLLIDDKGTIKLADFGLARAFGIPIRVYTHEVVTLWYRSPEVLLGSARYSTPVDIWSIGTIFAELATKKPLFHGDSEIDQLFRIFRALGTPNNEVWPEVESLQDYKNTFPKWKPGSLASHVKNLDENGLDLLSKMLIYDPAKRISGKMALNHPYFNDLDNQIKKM

[15] = target: Cyclin-dependent kinase 1 (Homo sapiens) (UniProt P06493); details: at 1 µM
[16] = target: Cyclin-dependent kinase 2 (Homo sapiens) (UniProt P24941); details: at 0.1 µM
[17] = target: Cyclin-dependent kinase 2 (Homo sapiens) (UniProt P24941); details: at 1 µM
[18] = target: Cyclin-dependent kinase 2 (Homo sapiens) (UniProt P24941); details: at 0.1 µM; remark: listed apart in the source
[19] = target: Cyclin-dependent kinase 2 (Homo sapiens) (UniProt P24941); details: at 1 µM; remark: listed apart in the source
[20] = target: CDK3/Cyclin E (Homo sapiens) (UniProt P24864+Q00526); details: at 0.1 µM;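 further: reported percentages are mean inhibition values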
CDK3/Cyclin E (Homo sapiens), sequence (P24864 whole entry, looked up): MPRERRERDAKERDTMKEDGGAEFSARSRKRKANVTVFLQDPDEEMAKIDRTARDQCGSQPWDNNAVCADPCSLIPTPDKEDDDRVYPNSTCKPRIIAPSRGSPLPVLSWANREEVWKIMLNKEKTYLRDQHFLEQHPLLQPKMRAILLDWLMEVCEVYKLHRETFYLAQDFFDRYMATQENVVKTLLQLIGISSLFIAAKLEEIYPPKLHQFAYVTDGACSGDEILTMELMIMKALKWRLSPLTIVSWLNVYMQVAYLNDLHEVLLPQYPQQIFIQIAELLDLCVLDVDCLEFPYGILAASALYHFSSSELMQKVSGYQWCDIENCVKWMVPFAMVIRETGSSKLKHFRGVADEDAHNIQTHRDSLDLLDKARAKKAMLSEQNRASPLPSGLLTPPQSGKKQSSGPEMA
CDK3/Cyclin E (Homo sapiens), sequence (Q00526 whole entry, looked up): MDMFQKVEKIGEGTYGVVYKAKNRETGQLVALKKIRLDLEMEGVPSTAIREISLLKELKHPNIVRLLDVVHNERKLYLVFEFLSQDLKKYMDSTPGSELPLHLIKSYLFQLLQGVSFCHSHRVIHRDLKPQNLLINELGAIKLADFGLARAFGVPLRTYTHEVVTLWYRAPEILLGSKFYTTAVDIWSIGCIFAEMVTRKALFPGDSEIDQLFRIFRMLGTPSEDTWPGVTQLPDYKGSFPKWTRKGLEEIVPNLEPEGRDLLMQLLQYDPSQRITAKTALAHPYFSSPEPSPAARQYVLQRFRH

Fc1cccc(COc2ccc(Nc3ncnc4cc(-c5ccc[nH]5)sc34)cc2Cl)c1
inhibition [1]: 3.65%
inhibition [2]: 2.48%
inhibition [3]: 2.76%
inhibition [4]: 1.09%
inhibition [5]: 2.13%
inhibition [6]: 0.63%
inhibition [7]: 0.84%
inhibition [8]: -1.43%
inhibition [9]: -0.95%
inhibition [10]: -1.97%
inhibition [11]: -1.46%
inhibition [12]: -2.89%
inhibition [13]: -1.56%
inhibition [14]: -1.89%
inhibition [15]: 1.88%
inhibition [16]: -1.97%
inhibition [17]: -1.57%
inhibition [18]: -0.46%
inhibition [19]: 2.07%
inhibition [20]: 3.58%

O=C1NC(=O)C(N2CCc3ccccc32)=C1c1ccc(Cl)cc1
inhibition [1]: 5.62%
inhibition [2]: 3.65%
inhibition [3]: 2.94%
inhibition [4]: 1.38%
inhibition [5]: 0.39%
inhibition [6]: 4.4%
inhibition [7]: 5.22%
inhibition [8]: 4.48%
inhibition [9]: 5.14%
inhibition [10]: 2.83%
inhibition [11]: 5.08%
inhibition [12]: 4.47%
inhibition [13]: 3.56%
inhibition [14]: 1.77%
inhibition [15]: 3.26%
inhibition [16]: -1.05%
inhibition [17]: 0.31%
inhibition [18]: 5.31%
inhibition [19]: 6.11%
inhibition [20]: 3.85%

CCc1cccc(NC(=O)Nc2ccc(Oc3ccc4nc(NC(=O)OC)[nH]c4c3)cc2)c1
inhibition [1]: 0.79%
inhibition [2]: 1.3%
inhibition [3]: 1.11%
inhibition [4]: 0.77%
inhibition [5]: 1.72%
inhibition [6]: 2.12%
inhibition [7]: 0.76%
inhibition [8]: 1.05%
inhibition [9]: 0.85%
inhibition [10]: 1.08%
inhibition [11]: 0.48%
inhibition [12]: 0.13%
inhibition [13]: 2.93%
inhibition [14]: -1.03%
inhibition [15]: 0.5%
inhibition [16]: 0.71%
inhibition [17]: 1.95%
inhibition [18]: 3.03%
inhibition [19]: -0.35%
inhibition [20]: 1.01%

CN(C)c1cc2c(Nc3ccc4nc(Cc5ccccc5)[nH]c4c3)ncnc2cn1
inhibition [1]: 4.24%
inhibition [2]: 5.14%
inhibition [3]: 5.29%
inhibition [4]: 4.42%
inhibition [5]: 3.59%
inhibition [6]: 3.65%
inhibition [7]: 6.31%
inhibition [8]: 4.21%
inhibition [9]: 5.5%
inhibition [10]: 3.69%
inhibition [11]: 5.2%
inhibition [12]: 3.73%
inhibition [13]: 4.56%
inhibition [14]: -0.43%
inhibition [15]: 1.6%
inhibition [16]: 2.83%
inhibition [17]: 6.58%
inhibition [18]: 4.49%
inhibition [19]: 5.71%
inhibition [20]: 3.16%

CN1CCC(C(=O)Nc2n[nH]c3nnc(-c4ccccc4)cc23)CC1
inhibition [1]: 3.05%
inhibition [2]: 5.87%
inhibition [3]: 6.95%
inhibition [4]: 3.85%
inhibition [5]: 6.08%
inhibition [6]: 2.13%
inhibition [7]: 4%
inhibition [8]: 5.08%
inhibition [9]: 5.43%
inhibition [10]: 3.51%
inhibition [11]: 6.16%
inhibition [12]: 2.15%
inhibition [13]: 4.71%
inhibition [14]: 1.44%
inhibition [15]: 9.39%
inhibition [16]: 1.83%
inhibition [17]: 5.99%
inhibition [18]: 5.55%
inhibition [19]: 7.79%
inhibition [20]: 5.12%

O=C1NC(=O)C(c2ccc(Cl)cc2)=C1Nc1ccc(Cl)c(C(=O)O)c1
inhibition [1]: 0.78%
inhibition [2]: -1.77%
inhibition [3]: -3.14%
inhibition [4]: -1.44%
inhibition [5]: -2.14%
inhibition [6]: 0.85%
inhibition [7]: -1.03%
inhibition [8]: -1.57%
inhibition [9]: -2.04%
inhibition [10]: -1.56%
inhibition [11]: -1.57%
inhibition [12]: -0.68%
inhibition [13]: -1.39%
inhibition [14]: 0.08%
inhibition [15]: 1.14%
inhibition [16]: -1.04%
inhibition [17]: -8.99%
inhibition [18]: -0.37%
inhibition [19]: 0.53%
inhibition [20]: -0.7%
